Measurements: PubChem BioAssay (Tox21)
Where “and” joins values, the source holds several entries; their conditions need not be identical. Identical values can stand only once. Records with an inconclusive call do not appear. Entries that show only a call come without a potency. Calls of active or inactive are those of the source. The call rests on the fitted dose curve; in most records, active means well fitted curve in the direction sought with a large enough effect in the repeat runs; inconclusive means weak or mixed curves; inactive means no such curve, though single readings can be large; an effect the other way counts as inactive or inconclusive.

System: not listed separately
Assay: Caspase-3/7 induction in HepG2 cells by small molecules, qHTS cell viability counter screen (AID 1346981); further: nearly all actives have a fitted effect of over 30% in size
Details: CellTiter-Fluor fluorescence, 17 h; series mostly up to 92.4 µM
How it was run: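 CellTiter-Fluor fluorescence measured viability in the same wells used for Caspase-Glo 3/7. HepG2 (wild type) at 2,000 cells/well were pre-incubated 5 hr, dosed, and given reagent at 16 hr, with 1 hr further at 37C.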
Potency means the concentration at half of the fitted maximal effect.

SMILES | Potency | activity change, negative = cytotoxicity
CC(=O)N(CC(O)CO)c1c(I)c(C(=O)NCCO)c(I)c(C(=O)NCC(O)CO)c1I (stereo not given) | inactive | –
NC(=O)COCCN1CCN(C(c2ccccc2)c2ccc(Cl)cc2)CC1 (stereo not given) | inactive | –
CC(=O)CC(C)(C)C1CCCCC1 | inactive | –
C[C@H](NC(CCc1ccccc1)C(=O)O)C(=O)N1CCC[C@H]1C(=O)O (stereo not given in full) | inactive | –
CCC(=O)OC(C)c1ccccc1 (stereo not given) | inactive | –
OC[C@]1(O)OC[C@@H](O)[C@H](O)[C@@H]1O | inactive | –
C=COCC1CCC(CO)CC1 (stereo not given) | inactive | –
CC1=CC(C)C(C=O)CC1 (stereo not given) | inactive | –
CCc1ccc(O)c(OC)c1 | inactive | –
CN1C(=O)N(C)C(O)C1O (stereo not given) | inactive | –
COC(=O)CC(C)=O | inactive | –
CC/C=C\CC/C=C/CO | inactive | –
CCCCCCCCCCCCCCCCC | inactive | –
O=C1CCCC(=O)C1 | inactive | –
Nc1c[n+](N2CCOCC2)no1 | inactive | –
CO[C@]12C[C@@H](COC(=O)c3cncc(Br)c3)CN(C)[C@@H]1Cc1cn(C)c3cccc2c13 | inactive | –
CC(C)(c1ccc(O)cc1)c1ccc(O)cc1 | inactive | –
COC(=O)NN | inactive | –

SMILES | Potency | activity change, negative = cytotoxicity
O=C1CCCCCCCCCCCN1 | inactive | –
O=C(O)c1ccccc1OP(=O)(O)O | inactive | –
CCCCCCCCCCCCCC=O | – | -0.047% [at 8.39 µM] (inactive)
O=C(c1ccccc1)C1CCCCC1 | inactive | –
O=C1CCCN1C1CCCCC1 | inactive | –
NCCCNCCSP(=O)(O)O | – | 1.15% [at 8.39 µM] (inactive)
Cc1c(O)cccc1O | inactive | –
Cc1ccc(Cl)cc1Cl | inactive | –
CCC(C)C1CCCCC1=O (stereo not given) | inactive | –
CN1CCCC1 | inactive | –
CCOC(=O)c1ccc(C)cc1 | inactive | –
COC(=O)c1cc(C(=O)OC)cc(S(=O)(=O)O)c1 | inactive | –
C=C[Si](OC(=C)C)(OC(=C)C)OC(=C)C | inactive | –
C=C(C)C(=O)OCCCCCCCC(C)C | 1380 nM (active) | –
CCC(C)S (stereo not given) | – | -0.646% [at 3.27 µM] (inactive)
O=c1cc(CO)occ1O | inactive | –
CN(C)CCCNCCCN(C)C | inactive | –

Target: Nuclear receptor subfamily 1 group I member 2 (Homo sapiens) (UniProt O75469)
Assay: Human pregnane X receptor (PXR) small molecule agonists, qHTS assay (AID 1346982); further: nearly all actives have a fitted effect of over 35% in size
Details: PXR-Luc HepG2, CYP3A4 luciferase reporter, 24 h; series mostly up to 92.4 µM
How it was run: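 Agonist mode: luminescence from ONE-Glo after 24 h compound exposure at 37C in HepG2 cells carrying hPXR-responsive CYP3A4 luciferase, plated in charcoal-stripped serum medium 5 h beforehand.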

Chain of Nuclear receptor subfamily 1 group I member 2 (Homo sapiens) (O75469 whole entry, looked up): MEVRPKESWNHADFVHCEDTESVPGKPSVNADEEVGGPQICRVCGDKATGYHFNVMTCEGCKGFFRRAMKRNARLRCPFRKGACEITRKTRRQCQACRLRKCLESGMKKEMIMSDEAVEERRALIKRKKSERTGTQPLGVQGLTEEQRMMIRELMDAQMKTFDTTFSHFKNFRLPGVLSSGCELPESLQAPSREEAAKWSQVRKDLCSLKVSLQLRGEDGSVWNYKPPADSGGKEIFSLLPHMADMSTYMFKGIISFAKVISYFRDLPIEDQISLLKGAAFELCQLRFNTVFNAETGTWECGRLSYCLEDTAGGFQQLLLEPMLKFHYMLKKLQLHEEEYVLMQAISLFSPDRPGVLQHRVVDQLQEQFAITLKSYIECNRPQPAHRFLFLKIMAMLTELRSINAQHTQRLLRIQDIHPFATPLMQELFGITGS

SMILES | Potency | activation
CC(=O)N(CC(O)CO)c1c(I)c(C(=O)NCCO)c(I)c(C(=O)NCC(O)CO)c1I (stereo not given) | inactive | –
NC(=O)COCCN1CCN(C(c2ccccc2)c2ccc(Cl)cc2)CC1 (stereo not given) | inactive | –
CC(=O)CC(C)(C)C1CCCCC1 | inactive | –
C[C@H](NC(CCc1ccccc1)C(=O)O)C(=O)N1CCC[C@H]1C(=O)O (stereo not given in full) | inactive | –
CCC(=O)OC(C)c1ccccc1 (stereo not given) | inactive | –
OC[C@]1(O)OC[C@@H](O)[C@H](O)[C@@H]1O | inactive | –
C=COCC1CCC(CO)CC1 (stereo not given) | inactive | –
CC1=CC(C)C(C=O)CC1 (stereo not given) | inactive | –
CCc1ccc(O)c(OC)c1 | inactive | –
CN1C(=O)N(C)C(O)C1O (stereo not given) | inactive | –
COC(=O)CC(C)=O | inactive | –
CC/C=C\CC/C=C/CO | inactive | –
CCCCCCCCCCCCCCCCC | inactive | –
O=C1CCCC(=O)C1 | inactive | –
Nc1c[n+](N2CCOCC2)no1 | inactive | –
CO[C@]12C[C@@H](COC(=O)c3cncc(Br)c3)CN(C)[C@@H]1Cc1cn(C)c3cccc2c13 | inactive | –
CC(C)(c1ccc(O)cc1)c1ccc(O)cc1 | 24.1 µM (active) and 9.86 µM (active) | –
COC(=O)NN | inactive | –

SMILES | Potency | activation
O=C1CCCCCCCCCCCN1 | 48.5 µM (active) and 27.3 µM (active) | –
O=C(O)c1ccccc1OP(=O)(O)O | inactive | –
CCCCCCCCCCCCCC=O | – | -0.115% [at 8.39 µM] (inactive)
O=C(c1ccccc1)C1CCCCC1 | inactive | –
O=C1CCCN1C1CCCCC1 | inactive | –
NCCCNCCSP(=O)(O)O | – | -4.2% [at 8.39 µM] (inactive)
Cc1c(O)cccc1O | inactive | –
Cc1ccc(Cl)cc1Cl | inactive | –
CCC(C)C1CCCCC1=O (stereo not given) | inactive | –
CN1CCCC1 | inactive | –
CCOC(=O)c1ccc(C)cc1 | inactive | –
COC(=O)c1cc(C(=O)OC)cc(S(=O)(=O)O)c1 | inactive | –
C=C[Si](OC(=C)C)(OC(=C)C)OC(=C)C | inactive | –
C=C(C)C(=O)OCCCCCCCC(C)C | 870 nM (active) | –
CCC(C)S (stereo not given) | – | -2.18% [at 3.27 µM] (inactive)
O=c1cc(CO)occ1O | inactive | –
CN(C)CCCNCCCN(C)C | inactive | –
